The text below walks through data of ChEMBL document CHEMBL1157539, “Thousands of chemical starting points for antimalarial lead identification” (Nature, 2010).

One may read the Inhibition as the share of the control response that was lost under treatment.

Format in all cases: functional
Assay [1] concerns Plasmodium falciparum. The experiment in a line: GSK_TCMDC: Inhibition of Plasmodium falciparum 3D7 in whole red blood cells, using parasite LDH activity as an index of growth. Test compounds present at 2uM.
The subject of assay [2] is Plasmodium falciparum. The experiment in a line: GSK_TCMDC: Inhibition of Plasmodium falciparum Dd2 in whole red blood cells, using parasite LDH activity as an index of growth. Test compounds present at 2uM.
The next assay relates to HepG2. As to the kind of experiment: GSK_TCMDC: Percent inhibition of human HepG2 cell line. Test compounds present at 10uM.

For `N/C(=N\c1cccc(Cc2ccccc2)n1)NCc1ccccc1`, the results for the Inhibition in the assay with Plasmodium falciparum [1], in the assay on Plasmodium falciparum [2] and in the assay on HepG2 were 85%, 52% and 57%, respectively.
As to `CCOc1ccc2[nH]c(C)cc(=NN=Cc3cccnc3)c2c1`, the Inhibition in the assay with Plasmodium falciparum [1] is recorded as 100%; in the assay with Plasmodium falciparum [2], 100%; in the assay with HepG2 it was 18%.
As to `N#Cc1cncc(-c2nc3c(N4CCCC(N)C4)cccc3n2CCNCc2ccccc2)c1.O=C(O)C(F)(F)F` (centres undefined), the Inhibition turned out to be 100% with Plasmodium falciparum [1], 1% in the assay with Plasmodium falciparum [2] and 8% in the assay on HepG2.
